Laboratory results reported in PubChem BioAssay (EPA / NIEHS).
A structure can be active in one record and inactive in another. Calls of active or inactive are those of the source. The calls were made as follows: active = hit-call score of the fitted dose curve at least 0.9, where 1 is the maximum; inactive = score below 0.9.

Key:
[1] = ATG_CRE_CIS: Attagene CIS-FACTORIAL HepG2 Assay for human cAMP Responsive Element (CRE) binding protein 3 (AID 2282926); conditions: HepG2 CRE cis-reporter, Attagene multiplexed mRNA; actives raise or lower the signal
Method in brief: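 We dosed HepG2 cells bearing multiple cis-promoter reporter units for 24 h and measured reporter mRNA by RT-PCR with capillary electrophoresis detection. Bidirectional concentration-response fitting used DMSO as negative control.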

[2] = target: CCAAT/enhancer-binding protein beta (Homo sapiens) (UniProt P17676); assay: ATG_C_EBP_CIS: Attagene CIS-FACTORIAL HepG2 Assay for human CCAAT/Enhancer Binding Protein (C/EBP) beta (AID 2282927); conditions: HepG2 Attagene cis-factorial transcription factor reporter; actives raise or lower the signal
Method in brief: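 RT-PCR/capillary electrophoresis fluorescence of reporter mRNA, 24 h post-dose, in HepG2 cells carrying transfected cis-promoter reporter units. Bidirectional curve fitting against DMSO baseline captures gain or loss of signal.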

[3] = ATG_CMV_CIS: Attagene CIS-FACTORIAL HepG2 Assay for human CMV (Internal Marker) (AID 2282928); conditions: HepG2 CMV promoter reporter, transcription factor profiling; actives raise or lower the signal;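 also: endpoint acts as a background internal control marker rather than a target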
Method in brief: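 Endogenous transcription factor activity read in HepG2 via transfected cis-promoter reporter units. After 24 h dosing, reporter mRNA measured by RT-PCR/capillary electrophoresis; gain or loss of signal fit relative to DMSO.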

[4] = ATG_DR4_LXR_CIS: Attagene CIS-FACTORIAL HepG2 Assay for human Liver X Receptor (LXR), DR4 submotif (AID 2282929); conditions: HepG2 Attagene DR4 cis-reporter, mRNA transcription; actives raise or lower the signal
Method in brief: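 Endogenous factor activity at a DR4 cis-element is read as reporter mRNA in transiently transfected HepG2 cells. Exposure lasts 24 h; transcripts are amplified, fluorescently labelled and sized by capillary electrophoresis, with DMSO as baseline.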

[5] = target: Aryl hydrocarbon receptor (Homo sapiens) (UniProt P35869); assay: ATG_Ahr_CIS: Attagene CIS-FACTORIAL HepG2 Assay for human Aryl Hydrocarbon Receptor (Ahr) (AID 2282930); conditions: HepG2 AhR cis-factorial reporter transcription; actives raise or lower the signal
Method in brief: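 HepG2 cells transiently transfected with cis-element-driven multiplexed reporter transcription units; endogenous transcription factor activity measured as reporter mRNA 24 h after dosing. RT-PCR, 6-FAM labelling, HpaI digestion, capillary electrophoresis; bidirectional fitting versus DMSO baseline.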

[6] = ATG_AP_1_CIS: Attagene CIS-FACTORIAL HepG2 Assay for human Activator Protein 1 (AP-1) (AID 2282931); conditions: HepG2 Attagene cis-factorial AP-1 reporter mRNA; actives raise or lower the signal
Method in brief: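 Fluorescence of labelled PCR fragments separated by capillary electrophoresis gives reporter mRNA levels. HepG2 with transfected cis-regulated reporter units, 24 h exposure; DMSO serves as baseline for bidirectional curve fits.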

[7] = ATG_AP_2_CIS: Attagene CIS-FACTORIAL HepG2 Assay for human Activator Protein 2 (AP-2) (AID 2282932); conditions: HepG2 AP-2 cis-reporter, Attagene transcription factor profiling; actives raise or lower the signal
Method in brief: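 Bidirectional curve fitting against DMSO was applied to reporter mRNA signals from HepG2 cells 24 h after dosing. Cis-promoter reporter units, transiently transfected, were read by RT-PCR plus capillary electrophoresis.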

[8] = ATG_BRE_CIS: Attagene CIS-FACTORIAL HepG2 Assay for human Bone Morphogenetic Protein (BMP) Response Element (BRE) (AID 2282933); conditions: HepG2 BMP response element reporter, Attagene transcription factor profiling; actives raise or lower the signal
Method in brief: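 HepG2 cells transiently transfected with CIS reporter units (endogenous TF activity, BMP response element), dosed 24 h. Reporter mRNA quantified by RT-PCR, fluorescent labelling and capillary electrophoresis; bidirectional fit vs DMSO baseline.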

[9] = target: Retinoic acid receptor alpha (Homo sapiens) (UniProt P10276); assay: ATG_DR5_RAR_CIS: Attagene CIS-FACTORIAL HepG2 Assay for human Retinoic Acid Receptor Alpha (RARE), DR5 submotif (AID 2282934); conditions: HepG2 Attagene cis-factorial RARE DR5 reporter, mRNA; actives raise or lower the signal;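 as to AC50: reporter responds to endogenous RAR alpha beta and gamma in HepG2 not RARA alone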
Method in brief: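 HepG2 cells transiently transfected with multiplexed reporter units under cis (DR5 RARE) promoters, so endogenous transcription factor activity is measured. After 24 h compound exposure, reporter mRNA is quantified by RT-PCR with fluorescent labelling and capillary electrophoresis; bidirectional fitting versus DMSO.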

[10] = target: Transcription factor E2F1 (Homo sapiens) (UniProt Q01094); assay: ATG_E2F_CIS: Attagene CIS-FACTORIAL HepG2 Assay for human E2F Transcription Factor 1 (AID 2282935); conditions: HepG2 Attagene cis-reporter, E2F reporter RNA transcripts; actives raise or lower the signal
Method in brief: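 Multiplexed cis-reporter assay: HepG2, transient transfection, 24 h dosing, mRNA quantitation by labeled RT-PCR and CE.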

Chain of CCAAT/enhancer-binding protein beta (Homo sapiens) (P17676 whole entry, looked up): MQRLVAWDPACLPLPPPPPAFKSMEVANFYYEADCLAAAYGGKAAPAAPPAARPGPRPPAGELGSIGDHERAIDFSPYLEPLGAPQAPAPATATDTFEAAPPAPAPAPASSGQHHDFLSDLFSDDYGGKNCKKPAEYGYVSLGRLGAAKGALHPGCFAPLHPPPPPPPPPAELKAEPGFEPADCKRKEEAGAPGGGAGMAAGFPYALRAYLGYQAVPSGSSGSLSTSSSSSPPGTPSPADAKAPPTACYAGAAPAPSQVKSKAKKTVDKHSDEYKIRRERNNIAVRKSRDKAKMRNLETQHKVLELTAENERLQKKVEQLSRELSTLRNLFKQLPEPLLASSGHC
Chain of Retinoic acid receptor alpha (Homo sapiens) (P10276 whole entry, looked up): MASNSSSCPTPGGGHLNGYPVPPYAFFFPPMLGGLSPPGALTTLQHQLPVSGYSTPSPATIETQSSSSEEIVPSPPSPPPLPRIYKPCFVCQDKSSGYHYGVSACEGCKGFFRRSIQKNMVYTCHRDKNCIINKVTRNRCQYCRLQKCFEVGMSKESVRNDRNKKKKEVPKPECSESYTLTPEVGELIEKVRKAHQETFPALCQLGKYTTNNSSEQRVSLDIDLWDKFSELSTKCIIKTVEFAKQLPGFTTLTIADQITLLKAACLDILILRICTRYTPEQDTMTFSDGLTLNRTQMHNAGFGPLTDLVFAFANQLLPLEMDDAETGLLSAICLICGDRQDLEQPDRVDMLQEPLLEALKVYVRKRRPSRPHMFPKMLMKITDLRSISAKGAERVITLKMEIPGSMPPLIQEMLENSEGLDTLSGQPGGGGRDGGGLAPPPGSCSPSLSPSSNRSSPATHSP
Chain of Transcription factor E2F1 (Homo sapiens) (Q01094 whole entry, looked up): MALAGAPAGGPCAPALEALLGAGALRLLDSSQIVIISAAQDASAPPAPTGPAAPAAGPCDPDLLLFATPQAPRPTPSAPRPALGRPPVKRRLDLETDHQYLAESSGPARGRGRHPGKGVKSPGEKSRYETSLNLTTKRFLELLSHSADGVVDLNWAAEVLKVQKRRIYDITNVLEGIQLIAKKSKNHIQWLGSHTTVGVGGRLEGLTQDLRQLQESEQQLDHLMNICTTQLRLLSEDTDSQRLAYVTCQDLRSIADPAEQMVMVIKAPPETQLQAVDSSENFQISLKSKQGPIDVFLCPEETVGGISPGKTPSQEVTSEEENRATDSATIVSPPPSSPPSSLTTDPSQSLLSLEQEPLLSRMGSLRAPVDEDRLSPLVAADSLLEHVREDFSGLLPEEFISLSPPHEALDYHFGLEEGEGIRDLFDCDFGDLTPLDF
Chain of Aryl hydrocarbon receptor (Homo sapiens) (P35869 whole entry, looked up): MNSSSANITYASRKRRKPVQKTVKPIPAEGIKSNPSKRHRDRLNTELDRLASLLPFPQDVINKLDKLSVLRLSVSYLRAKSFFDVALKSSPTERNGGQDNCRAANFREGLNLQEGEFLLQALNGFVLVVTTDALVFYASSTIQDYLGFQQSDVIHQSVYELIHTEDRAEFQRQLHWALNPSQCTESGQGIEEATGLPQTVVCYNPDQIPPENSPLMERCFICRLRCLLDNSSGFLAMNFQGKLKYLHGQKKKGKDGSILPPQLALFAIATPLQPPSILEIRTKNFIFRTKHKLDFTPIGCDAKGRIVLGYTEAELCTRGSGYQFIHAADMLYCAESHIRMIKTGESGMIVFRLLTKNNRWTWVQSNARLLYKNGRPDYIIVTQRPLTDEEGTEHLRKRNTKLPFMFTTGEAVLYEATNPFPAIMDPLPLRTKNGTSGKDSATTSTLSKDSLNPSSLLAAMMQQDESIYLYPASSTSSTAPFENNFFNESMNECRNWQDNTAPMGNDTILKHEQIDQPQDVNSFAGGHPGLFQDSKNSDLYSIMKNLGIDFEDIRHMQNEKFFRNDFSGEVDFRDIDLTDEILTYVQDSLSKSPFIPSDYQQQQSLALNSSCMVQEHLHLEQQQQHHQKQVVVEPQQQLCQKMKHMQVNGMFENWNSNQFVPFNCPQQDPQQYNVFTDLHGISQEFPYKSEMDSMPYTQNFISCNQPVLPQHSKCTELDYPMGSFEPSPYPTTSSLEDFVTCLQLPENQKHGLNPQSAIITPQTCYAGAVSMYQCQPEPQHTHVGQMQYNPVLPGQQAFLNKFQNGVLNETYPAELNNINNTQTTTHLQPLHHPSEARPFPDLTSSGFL

SMILES	outcome [1]	outcome [2]	outcome [3]	outcome [4]	outcome [5]	outcome [6]	outcome [7]	outcome [8]	outcome [9]	outcome [10]	AC50 [1]	AC50 [2]	AC50 [4]	AC50 [8]	AC50 [3]	AC50 [5]	AC50 [6]	AC50 [9]	AC50 [7]
CN(C)C(=O)Cl	inactive	inactive	inactive	inactive	inactive	inactive	inactive	inactive	inactive	inactive									
O=C(CBr)OCc1ccccc1	inactive	inactive	inactive	inactive	inactive	inactive	inactive	inactive	inactive	inactive									
CC1(C)CN=C(NN=C(/C=C/c2ccc(C(F)(F)F)cc2)/C=C/c2ccc(C(F)(F)F)cc2)NC1			inactive		inactive	inactive	inactive		inactive	inactive	8.42 µM (active)	3.09 µM (active)	8.29 µM (active)	16.7 µM (active)					
CO/N=C(/C(=O)OC)c1ccccc1COc1ccccc1C	inactive	inactive		inactive			inactive			inactive				27.7 µM (active)	23.2 µM (active)	22.9 µM (active)	8.54 µM (active)	5.62 µM (active)	
CC(=O)c1ccc(-c2ccccc2)cc1	inactive	inactive	inactive	inactive		inactive	inactive	inactive	inactive	inactive						56.5 µM (active)			
O=S(=O)(c1ccc(O)cc1)c1ccc(O)cc1	inactive	inactive	inactive	inactive	inactive	inactive	inactive	inactive	inactive	inactive									
O=c1[nH]c2ccccc2c(=O)o1	inactive	inactive	inactive	inactive		inactive	inactive	inactive	inactive	inactive						89.5 µM (active)			
COP(=O)(CCC(=O)NCO)OC	inactive	inactive	inactive	inactive	inactive	inactive	inactive	inactive	inactive	inactive									
COC(=O)C(F)(F)C(F)(F)OC(F)(C(F)(F)F)C(F)(F)OC(F)=C(F)F (stereo not drawn)	inactive	inactive	inactive	inactive	inactive	inactive	inactive	inactive	inactive	inactive			20.2 µM (active)				9.89 µM (active)		
CCOP(=O)(O)C(N)=O	inactive	inactive	inactive	inactive	inactive	inactive	inactive	inactive	inactive	inactive									
Nc1ccc([N+](=O)[O-])cc1Cl	inactive	inactive	inactive	inactive	inactive	inactive	inactive	inactive	inactive	inactive									
COCCOCCO	inactive	inactive	inactive	inactive	inactive	inactive	inactive	inactive	inactive	inactive									
OCC(F)(F)OC(F)(F)C(F)(F)OC(F)(F)C(F)(F)OC(F)(F)F	inactive	inactive	inactive	inactive	inactive	inactive	inactive	inactive	inactive	inactive			80.8 µM (active)						
O=S(=O)(F)C(F)(F)C(F)(F)C(F)(F)C(F)(F)C(F)(F)C(F)(F)C(F)(F)C(F)(F)F	inactive	inactive	inactive	inactive	inactive	inactive	inactive	inactive	inactive	inactive									
CC(O)C(F)(F)C(F)(F)F (stereo not drawn)	inactive	inactive	inactive	inactive	inactive	inactive	inactive	inactive	inactive	inactive									
CC1=C(C(=O)Nc2ccccc2)S(=O)(=O)CCO1	inactive	inactive			inactive				inactive	inactive			44.3 µM (active)	6.73 µM (active)	45.4 µM (active)		66.8 µM (active)		18.1 µM (active)
c1ccc2c(c1)sc1ccccc12	inactive	inactive	inactive	inactive	inactive	inactive	inactive	inactive	inactive	inactive									
O=C(O)C(F)(F)OC(F)(F)C(F)(F)OC(F)(F)C(=O)O	inactive	inactive	inactive	inactive	inactive	inactive	inactive	inactive	inactive	inactive									
O=P(OCC(Br)CBr)(OCC(Br)CBr)OCC(Br)CBr (stereo not drawn)	inactive	inactive	inactive						inactive	inactive			8.35 µM (active)	20.6 µM (active)		19.5 µM (active)	53.9 µM (active)		40.1 µM (active)
CCCCc1ccc(O)cc1	inactive	inactive		inactive	inactive		inactive	inactive	inactive	inactive					71.4 µM (active)		148 µM (active)		
CCOP(=S)(NC(C)C)Oc1ccccc1C(=O)OC(C)C (stereo not drawn)	inactive	inactive	inactive		inactive	inactive	inactive	inactive	inactive	inactive			26.5 µM (active)						
CC(=O)CCc1ccc2c(c1)OCO2	inactive	inactive	inactive	inactive	inactive	inactive	inactive	inactive	inactive	inactive									
C=C(C)C(=O)OCC1CO1 (stereo not drawn)	inactive	inactive	inactive	inactive	inactive	inactive	inactive	inactive	inactive	inactive									
Cc1ccc(C(=O)Cl)cc1	inactive	inactive	inactive	inactive	inactive	inactive	inactive	inactive	inactive	inactive									
